High-throughput results (PubChem)
p53 reactivation: mutant p53 re-activation in reporter cells; H1299 p53-A138V BP100-luciferase reporter, luminescence, 24 h; 320,000 compounds, 0.063% hits; Potency, µM (series often up to 92.2 µM), actives largely listed as activators; AID 504706; note: nearly all actives have a fitted effect of over 45% in size
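p53-null H1299 cells stably carrying temperature-sensitive p53-A138V and a BP100-luciferase reporter were pinned with compounds (4-point, 1:5 series) and held 24 hrs at 37 deg C. Luminescence was read 10 min after detection reagent.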
SW480 rereplic: induces DNA re-replication in SW480 colon adenocarcinoma cells | 340,000 compounds, 1.8% hits | AID 624297 | Potency, µM (top dose mostly 46.1 µM), most hits filed as activators | SW480 DNA re-replication, Hoechst DNA content imaging, 48 h; note: nearly all actives have a fitted effect of over 55% in size
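Cells (250 per well) received 23 nL compound or DMSO by pin tool and were kept 48 hr at 37 C, 5% CO2. Nuclei were then stained with Hoechst for 40 min and scanned for DNA content.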
ELG1 genotox: inducers of genotoxicity in HEK293T ELG1-luciferase cells; 330,000 compounds, 1.3% hits; Potency, µM (highest dose often 46 µM), most hits filed as activators; HEK293T ELG1-luciferase reporter, luminescence, 16 h; note: nearly all actives have a fitted effect of over 60% in size
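HEK293T cells expressing luciferase-tagged ELG1 were exposed to compound or DMSO vehicle for 16 hr at 37 °C and 5% CO2. Luciferase activity was then measured with ONE-Glo after 30 min at room temperature.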
ELG1 DNA repair: inhibitors of ELG1-dependent DNA repair in HEK293T cells; HEK293T ELG1-luciferase reporter, luminescence, 16 h; DNA damage induced by 5-fluorouridine; Potency, µM (doses to about 46.1 µM), usual class: inhibitors; 330,000 compounds, 2.3% hits; AID 504467; note: nearly all actives have a fitted effect of over 55% in size
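DMSO vehicle served as the neutral condition. Each well held 2,000 cells given 5-fluorouridine plus compound; after 16 hr at 37 °C/5% CO2, ONE-Glo was added and luciferase measured 30 min later.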
MCF10A rereplic: DNA re-replication induction in MCF 10a cells; 350,000 compounds, 2.9% hits; Potency, µM (top dose mostly 46.1 µM), actives largely listed as activators; MCF 10A DNA re-replication, Hoechst nuclear intensity, 48 h; note: nearly all actives have a fitted effect of over 50% in size
AT treatment: potential ataxia-telangiectasia treatment | 320,000 compounds, 0.19% hits | F2112 A-T fibroblasts, KAP-1 phosphorylation AlphaLISA; neocarzinostatin DNA damage 30 min before lysis | Potency, µM (highest dose often 57.5 µM), usual class: activators; note: nearly all actives have a fitted effect of over 45% in size
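hTERT-immortalized A-T patient fibroblasts (F2112), 500 cells/well in OPTI-MEM, 1% FBS, got compounds for 60 min, then NCS for 30 min at 37C. Lysates were then assayed for phospho-KAP-1 by AlphaLISA (anti-pKAP1 donor, anti-KAP1 acceptor beads), 6 hr at 25C.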
Hits are given with their value; – = inactive; ? = inconclusive; · = no result shown; [ ] = dose if it differs, or a comment. Most compounds without a hit are left out; they make up all but 7.1% or so of the library. Calls come from the whole dose curve; as a rule, active = well fitted curve in the direction sought with a large enough effect; inconclusive = small, poorly fitted or top-dose-only effect, or another doubt; inactive = no such curve, though single readings can be large; an effect the other way counts as inactive or inconclusive.

SMILES | p53 reactivation | SW480 rereplic | ELG1 genotox | ELG1 DNA repair | MCF10A rereplic | AT treatment
CC(=O)NC(=S)Nc1sc2c(c1C#N)CCCCC2 | ? | – | 2.06µM | ? | ? | –
CC1CC(=O)c2c(cc3c(-c4c(O)cc(O)c5c(O)c6c(cc45)OC(C)CC6=O)c(O)cc(O)c3c2O)O1 (stereo unspecified) | – | 6.51µM | – | ? | ? | –
Cc1ccc(S(=O)(=O)N2CCN(C(=O)COC(=O)Cc3cccc(C(F)(F)F)c3)CC2)c(C)c1 | – | – | – | – | – | –
C=C(C)Cn1c(SCC(=O)N/N=C/c2ccccc2OCC(=O)O)nnc1-c1ccc(Br)cc1 | – | – | – | – | – | 40µM
CC(C)[C@H](NC(=O)N1CC(=O)Nc2ccccc21)C(=O)N1CCC(C(=O)O)CC1 | – | – | – | – | – | –
CC(=O)c1cccc(OCC(O)CNCCOc2ccc(C)cc2)c1 (stereo unspecified) | – | – | – | – | – | –
COC(=O)CN1C(=S)N(Cc2ccccc2)C(=O)C1CC(=O)Nc1ccc(Br)cc1 (stereo unspecified) | – | ? | – | – | 18.4µM | –
Oc1ccc(-c2n[nH]c(=S)n2-c2ccc3c(c2)OCCO3)c(O)c1 | – | – | – | 3.7µM | ? | –
Clc1ccc2nc(-c3ccncc3)cc(-c3ccccc3)c2c1 | – | – | – | – | – | ·
COC(=O)C1=C(O)/C(=C\c2ccc(OCC(=O)Nc3ccc(OC)cc3)cc2)N=C1C | – | 15µM | – | – | ? | –
COc1cccc2c1Oc1cc([N+](=O)[O-])cc(N(C)C(C)=O)c1C=C2 | – | – | – | ? | ? | –
Cc1cc(O)c(Oc2cc(C)cc(O)c2O)c(O)c1 | – | 18µM | – | – | – | –
CCC(C)Oc1ccccc1C1CC(=O)NC2=C1C(=O)CCC2 (stereo unspecified) | – | 18.4µM | – | – | ? | –
COc1ccc2oc(C(=O)NC3(C)CCS(=O)(=O)C3)c(C)c2c1 (stereo unspecified) | – | – | – | – | – | –
COc1ccc(-c2nc3ccccc3c(=O)[nH]2)cc1 | ? | – | 9.2µM | ? | – | –
Cc1ccc(C(=O)NS(=O)(=O)c2ccc(N=NN(C)C)cc2)cc1 | – | – | – | – | – | –
CCc1ccc(-c2nc(CSCC(=O)N3CCN(c4ccccn4)CC3)c(C)o2)cc1 | – | – | – | ? | –[0.0737 µM] | –
Cc1cccc(NC(=O)c2cc(NC(=O)c3ccco3)ccc2Cl)n1 | – | – | – | 12µM | – | –
Cc1cc(C)c(NC(=O)Cn2nnc(C(=O)Nc3ccc(F)cc3F)c2N)c(C)c1 | ? | ? | ? | ? | ? | –
CCN(CC(=O)Nc1c(F)cccc1F)C(=O)c1nc2nc(C)cc(C)n2n1 | – | – | – | – | – | –
Cc1cc(C)c(OCC(=O)N/N=C/c2ccc3c(c2)OCO3)c(C)c1 | – | ? | – | – | 2.9µM | –
COc1ccc(C2=C(c3ccc(OC)c(OC)c3)CN3CCCCC3C2)cc1 (stereo unspecified) | – | ? | – | – | – | –
C=CCN(C(=O)CSC1=NC(=O)CN1C(C)=O)c1nc(C)c(-c2ccccc2)s1 | – | – | – | ? | 12µM | –
CC(=O)c1ccc(OC(C)c2nc3ccccc3s2)cc1 (stereo unspecified) | – | – | ? | ? | – | –
[O-][N+]1=c2ccc(Nc3ccccc3)cc2=NC12CCCCC2 | – | 7.3µM | – | ? | 7.3µM | –
SMILES | p53 reactivation | SW480 rereplic | ELG1 genotox | ELG1 DNA repair | MCF10A rereplic | AT treatment
Cc1ccccc1Nc1nc(N2CCOCC2)nc(N2CCOCC2)n1 | – | – | – | ? | – | –
Cn1cccc1C(=O)NC1CCCCCC1 | 7.1µM | – | ? | ? | – | –
COC(=O)c1sc(-c2ccc(C(C)(C)C)cc2)cc1NC(=O)COCC(=O)O | – | – | – | – | 21µM | –
CC(C)CCN1C(=O)c2cccc3c(N)ccc(c23)C1=O | · | 23µM | · | · | 15µM | ·
COC(=O)c1ccc(CSc2ccc3nnc(-c4ccc(F)cc4)n3n2)o1 | – | – | – | – | – | –
CCc1ccccc1N1CC(C(=O)N2Cc3ccccc3CC2C(N)=O)CC1=O (stereo unspecified) | – | – | – | – | – | –
CCCCNc1ncnc2c1cnn2-c1ccc(C)cc1C | – | – | – | – | – | –
C(=C\c1ccc2ccccc2n1)/c1ccccc1 | – | ? | ? | ? | – | –
CC(CN1CCCCC1)OC(=O)CCc1ccccc1 (stereo unspecified) | – | – | – | – | – | –
CC(=O)N1N=C2c3ccccc3CCC2C1c1cccs1 (stereo unspecified) | – | – | – | – | – | –
CCOC(=O)C1CCN(CCCSc2ccc(C)cc2)CC1 | · | –[1.84 µM] | · | · | – | ·
CC(C(c1ccc2c(c1)OCO2)c1c(N)n(C)c(=O)n(C)c1=O)[N+](=O)[O-] (stereo unspecified) | · | ? | · | · | 12µM | ·
COc1ccc(/C=N/NC(=O)c2nc(-c3ccccc3)n(-c3ccccc3)n2)cc1OC | – | – | – | 13µM | – | –
CCOc1cc(/C=C2\SC(=Nc3ccc(CC)cc3)NC2=O)ccc1OCC(=O)O | – | ? | – | – | 18µM | –
CN1CCN(C(=O)Cn2ncc3c([nH]c4ccccc43)c2=O)CC1 | – | – | – | – | – | –
COc1ccccc1-c1nnc2sc(C3CCCCC3)nn12 | – | – | – | – | – | –
CCNc1nc(NCC)nc(SCCOc2ccc(C)cc2)n1 | – | – | – | – | 20.6µM | –
O=C(Cc1ccc2c(c1)OCO2)NN=Cc1ccc([N+](=O)[O-])o1 | – | 18.4µM | – | 16.4µM | ? | –
O=C(CSc1nnc(-c2ccccc2Cl)o1)N1CCCC1 | ? | – | ? | ? | – | –
O=C(c1cc(-c2cccc(O)c2)on1)N1CCOCC1 | – | – | 2.91µM | ? | ? | –
COC(=O)[C@@H]1Cc2c([nH]c3ccccc23)C(C)N1C(=O)c1ccccc1 (stereo partly specified) | – | ? | – | 12µM | – | –
COc1ccc(-c2ccc3c(c2)S(=O)(=O)c2cccc(C(=O)NC4CCCC4)c2C3=O)cc1OC | – | – | – | – | ? | –
O=C(NCC(c1cccs1)N1CCOCC1)c1cc(S(=O)(=O)N2CCOCC2)c(Cl)cc1Cl (stereo unspecified) | – | ? | – | – | – | –
CN(C)c1ccc(/C=N/NC(=O)c2sccc2-n2cccc2)cc1 | – | – | – | ? | – | –
Cc1cc(C(=O)CCC(=O)N(C)CC(=O)Nc2c(Cl)cccc2Cl)c(C)s1 | – | – | – | – | – | –
Cc1cc(=O)[nH]c(N/N=C2/CCCC/C2=C\c2ccccc2)n1 | – | ? | – | 8.2µM | – | –
COCCC(=O)N1CCc2ccc(NC(=O)c3ccc(C(F)(F)F)cc3)cc2C1 | ? | ? | – | 13µM | – | –
CC(C)Nc1nc(-c2cccnc2)nc(-c2ccc(Cl)cc2)c1C#N | – | – | – | – | 23µM | –
O=C(Nc1nc2ccccc2[nH]1)Nc1ccccc1F | 11µM | – | 1.2µM | ? | – | –
